# A selection: hits, their analogues and other compounds. The true share with any hit is near 4.7%.
# KLK7 zymogen act: activates the human kallikrein-7 zymogen. P49862. purified proKLK7, EDANS-DABCYL substrate fluorescence; 100% is mature enzyme control, 0% vehicle. activation, % at 7 µM. actives 0.9% (n = 370,000);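 active = activation above the mean of all tested compounds plus 3 SD, computed per campaign excluding outliers beyond control limits, cut at about 13% in these data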
# Target sequence (P49862 whole entry, looked up): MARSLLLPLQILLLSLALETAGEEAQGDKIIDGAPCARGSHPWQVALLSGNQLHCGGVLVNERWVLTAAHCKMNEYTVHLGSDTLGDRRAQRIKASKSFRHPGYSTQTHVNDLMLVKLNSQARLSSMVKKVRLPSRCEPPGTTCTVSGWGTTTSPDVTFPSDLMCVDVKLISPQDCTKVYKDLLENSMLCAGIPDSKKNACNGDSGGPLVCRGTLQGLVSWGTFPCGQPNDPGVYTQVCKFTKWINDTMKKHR
# ADAM17 inh: ADAM17 inhibition, QFRET primary screen | AID 720648 | actives 0.83% (n = 370,000) | P78536 | inhibition, % at 6.95 µM | recombinant ADAM17, EDANS/DABCYL FRET peptide cleavage;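 active = inhibition above the mean of compounds lying between control limits plus 3 SD, set per campaign, cut at about 8.5% in these data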;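 also: 0% = DMSO-only wells as the low control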
# MPTP block: inhibitors of mitochondrial permeability transition pore. isolated mouse mitochondria, Ca2+ swelling absorbance, 30 min. inhibition, % at 10 µM. AID 602449. actives 1.4% (n = 360,000);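 active = inhibition of 50% or more, scaled per plate between neutral and stimulator controls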;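 also: 0% = DMSO wells given calcium and 100% = 1 mM EGTA wells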
# ADAM10 inh: ADAM10 inhibition, QFRET primary screen. O14672. recombinant ADAM10, EDANS/DABCYL FRET peptide cleavage, 3 h. inhibition, % at 7 µM. actives 0.62% (n = 370,000). AID 720582;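 active = inhibition above a per-campaign cutoff equal to the mean of compounds falling between control-based bounds plus 3 SD, cut at about 20% in these data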;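 also: 0% = DMSO wells while the 100% control is not disclosed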
# rCAG RNA binder: molecules binding r(CAG) RNA repeats | r(CAG) RNA repeat, TO-PRO-1 dye displacement fluorescence | inhibition, % at 3 µM | actives 1.3% (n = 370,000);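 active = inhibition above the plate cutoff, the mean of all test compounds on that plate plus 3 SD, cut at about 35% in these data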;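 also: 0% = DMSO alone and 100% = 100 µM mitoxantrone as full dye displacement; higher means more dye released from RNA so lower well fluorescence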
# Pemphigus Ab inh: blocks pemphigus antibody binding to human desmoglein-3; P32926; DSG3-coupled beads, scFv-anti-DSG3-GFP binding, flow cytometry; active compounds read low; binding (percent of control), % at 10 µM; actives 0.48% (n = 310,000);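 active = binding more than 3 SD below its plate's average and above zero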;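 also: hits lower antibody fragment binding to DSG3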
# MPTP counter: membrane potential counter-screen of mitochondrial pore inhibitors; shares compounds with MPTP block; isolated mitochondria, Rhodamine 123 fluorescence; inhibition, % at 10 µM; actives 78% (n = 5,000); in the data active = inhibition above about 22%;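 also: 0% = DMSO vehicle and 100% = positive control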
# MPTP abs DR: MPTP inhibition, dose response swelling confirmation. shares compounds with MPTP block. isolated mitochondria swelling, absorbance. IC50, µM. actives 58% (n = 780); in the data active = IC50 below about 20 µM
# MPTP cs DR: active in counter-screen for permeability transition pore inhibitors | actives 49% (n = 780) | isolated mitochondria counterscreen, fluorescence read-out | shares compounds with MPTP block | IC50, µM; in the data active = IC50 below about 80 µM
# * = called active by the depositor; i = inactive; · = no result given.
SMILES,KLK7 zymogen act,ADAM17 inh,MPTP block,ADAM10 inh,rCAG RNA binder,Pemphigus Ab inh,MPTP counter,others
Clc1ccc(-c2nc3ccccc3nc2-c2ccccc2)cc1,0.1,1.5,55.0*,-7.2,-0.2,95.8,-6.2,MPTP abs DR=18.6*;MPTP cs DR=>80
C[C@H](NC(=O)c1nc[nH]c1C(=O)N[C@H](C)c1ccccc1)C(=O)OC(C)(C)C,-0.2,3.8,-1.2,9.7,-8.0,96.2,·,
Cc1ccccc1NC(=S)NNc1ncc(C(F)(F)F)cc1Cl,0.0,2.2,0.8,8.4,-1.1,97.1,·,
Clc1cccc(Cl)c1/C=C/c1nc2ccccc2[nH]1,·,·,95.3*,·,·,104.4,81.9*,
CN1C(=O)C2(Nc3ccccc3-c3nc4ccccc4n32)c2ccccc21 (stereo not drawn),-0.6,-5.6,2.8,-21.6,-0.2,97.9,·,
Cc1ccc(-c2cc(C(=O)Nc3cccnc3)[nH]n2)c(O)c1C,0.0,0.1,62.0*,6.5,8.8,104.4,71.0*,
CCCCn1c(N)c(N(CC(C)C)C(=O)CSCc2c(C)noc2C)c(=O)[nH]c1=O,-0.3,-9.7,-0.4,-41.2,-1.4,94.1,·,
O=C(NCC1CCN(C(=O)C(=O)c2cc3ccccc3o2)CC1)c1cccnc1,-0.1,-3.9,·,-1.5,0.7,·,·,
Cc1ccc(S(=O)(=O)N(C)CC(=O)NNC(=O)Cc2cccc(F)c2)cc1,-0.6,-0.6,-1.4,3.9,-1.1,97.4,·,
NC(=O)c1nnn(Cc2cc(Cl)c(C(=O)c3ccc(Cl)cc3)c(Cl)c2)c1N,-0.3,7.8,73.1*,14.8,4.5,·,90.9*,
CCc1ccc(NC(=O)CSc2nc3ncc(Br)cc3[nH]2)cc1,0.0,0.8,53.8*,0.0,3.9,98.2,87.6*,
Cc1ccc(S(=O)(=O)Nc2cccc(C(=O)NCCCN3CCOCC3)c2)cc1F,-0.6,-4.7,-0.4,-6.9,-1.9,107.0,·,
Cn1cc(CNCc2cn(C)nc2-c2ccc(C3CCCCC3)cc2)cn1,0.2,-4.8,91.7*,1.1,-7.3,119.7,-5.8,MPTP abs DR=8.8*;MPTP cs DR=71.2*
O=C(NCCCl)Nc1ccc(Cl)c([N+](=O)[O-])c1,0.2,-2.0,81.1*,-2.6,4.2,102.0,92.8*,
O=S(=O)(N[C@H]1CCCC[C@@H]1N1CCOCC1)c1ccc(Cl)cc1,·,-2.7,·,-2.5,·,·,·,
COc1ccc2sc(N(CCCN(C)C)C(=O)c3ccc(S(=O)(=O)N4CCCc5ccccc54)cc3)nc2c1,-0.6,2.3,86.4*,14.3,2.9,111.7,-18.7,
Cc1cc(Nc2ccc(F)c(F)c2)nc(-c2ccccc2O)n1,1.1,-5.3,89.9*,-0.6,5.7,87.3,60.1*,
COc1ccc2c(C)c(CC(=O)N3CCN(C(=O)C4COc5ccccc5O4)CC3)c(=O)oc2c1 (stereo not drawn),2.7,-453.8,-0.9,i,-1.5,·,·,
COc1ccc(Cl)cc1N(CC(=O)NCc1ccccn1)S(=O)(=O)c1ccc(C)cc1,0.1,-3.7,0.9,-7.5,2.5,103.1,·,
O=C(N/N=C/c1cc(Br)cc(Cl)c1O)c1ccc2c(c1)OCO2,-0.8,-0.3,55.2*,-2.5,9.2,106.2,65.7*,
CCOC(=O)N(C)OC(=O)Nc1ccc(Cl)c(Cl)c1,0.0,-1.3,73.4*,5.3,1.3,106.2,83.1*,
COc1cc(N/C(=C\C(=O)c2ccccc2)c2ccccc2)ccc1Cl,0.7,-0.7,·,-3.5,4.1,·,·,
O=c1oc(-c2ccccc2[N+](=O)[O-])nc2ccccc12,-0.1,-0.7,-0.1,-4.8,0.2,104.1,·,
Cc1ccc2nc(NC(=S)NC(=O)c3cccs3)sc2c1,0.2,-1.2,2.4,-9.4,7.2,95.5,·,
CC(Cc1cccs1)NC(=S)Nc1ccc(Cl)c(Cl)c1 (stereo not drawn),-0.5,2.2,80.2*,8.1,-0.3,96.6,94.3*,
SMILES,KLK7 zymogen act,ADAM17 inh,MPTP block,ADAM10 inh,rCAG RNA binder,Pemphigus Ab inh,MPTP counter,others
CC(=O)Nc1ccc(S(=O)(=O)NCc2nc(-c3ccccc3C)no2)cc1,0.8,-1.4,-2.0,-1.6,3.6,·,·,
C=CCNC(=O)c1cc(Cl)ccc1Cl,0.2,-2.5,-3.3,0.5,-0.8,·,·,
O=C(NS(=O)(=O)c1cccc(F)c1)[C@H]1O[C@@H](n2ccc(=O)[nH]c2=O)[C@H](O)[C@@H]1O,-0.3,0.2,·,-5.5,3.0,·,·,
CC(Cc1cccs1)NC(=O)Nc1cccc(Cl)c1 (stereo not drawn),0.5,0.1,87.3*,6.2,0.5,·,86.2*,
O=C(CSc1ccc(C(F)(F)F)cc1[N+](=O)[O-])Nc1ccc2ccccc2c1,-0.5,-0.5,74.5*,-4.8,7.4,103.6,16.4,MPTP abs DR=>100;MPTP cs DR=>80
O=C(Nc1nc(-c2ccccc2)cs1)c1ccc(Br)o1,1.2,-1.9,81.5*,1.9,7.8,103.6,20.6*,
O=C(NC(=S)Nc1nc(-c2ccccc2)cs1)c1cncc(Br)c1,0.1,2.7,74.1*,0.7,2.6,97.4,74.5*,
CCCCNC(=O)C[C@H]1C[C@@]2(C(=O)OC)C(=C[C@H](C(C)C)O[C@@H]2C2CC2)N(Cc2ccccc2)C1=O,-0.4,-1.8,·,-6.8,-2.4,·,·,
O=[N+]([O-])c1ccc(N/N=C/C=C/c2ccco2)cc1,0.3,8.4,75.8*,8.0,20.3,117.8,70.4*,
COc1ccc(CN2CCN(CCCCOc3ccc(Cl)cc3)CC2)c(OC)c1OC,0.4,-3.1,66.3*,-10.4,-8.0,97.2,28.9*,
O=C(C(=O)N1CCC(CNS(=O)(=O)c2ccc3ccccc3c2)CC1)c1cc2ccccc2o1,1.0,4.4,·,11.4,7.6,·,·,
CCN(CC)S(=O)(=O)c1cc([N+](=O)[O-])ccc1NNC(=O)Nc1ccc(Cl)c(Cl)c1,-0.2,1.6,101.6*,9.0,25.2,97.0,76.0*,
COc1ccc(Nc2ccnc(Nc3ccc(OC)cc3)n2)cc1,-0.2,-2.9,78.2*,6.8,-0.9,111.0,1.0,MPTP abs DR=10.6*;MPTP cs DR=34.8*
N#C/C(=N\Nc1ccc(S(=O)(=O)N2CCCCC2)cc1)C(N)=S,-0.6,4.3,78.9*,7.3,26.6,98.5,78.5*,
COC(=O)C1=C(C)NC(C)=C(C(=O)OC)C(N2C(=O)CCC2=O)C1 (stereo not drawn),-0.8,-3.2,·,-5.7,1.2,·,·,
COc1cc(NC(=O)[C@@H](Cc2ccccc2)NC(=O)[C@H]2O[C@@H](n3ccc(=O)[nH]c3=O)[C@H](O)[C@@H]2O)cc(OC)c1OC,0.2,-3.8,·,-8.5,1.3,·,·,
CCCCC#Cc1ccc(C(=O)NNC(=O)Nc2cc(Cl)cc(Cl)c2)o1,0.1,-3.3,78.9*,6.9,7.4,109.0,76.8*,
COc1ccc(CCN2CCC(Nc3nc4ccccc4n3Cc3ccc(F)cc3)CC2)cc1,0.0,1.6,83.0*,4.5,2.2,114.7,-14.3,
C=Cc1ccc(C(=O)Nc2nnc(-c3cccnc3)s2)cc1,-0.5,0.1,·,-5.8,7.2,·,·,

# From PubChem BioAssay
